Laboratory results from paper PMC12136788.
Changes are numbered by the printed parent chain. Over roughly 5,800 sequences, “enrichment r” has its median near 0.54; the highest 2% begin near 16. The list comes from a sample in which the highest values are over-represented; it also holds similar and randomly drawn sequences.

B1: ENSG00000198589:be:win_3051|CDS|ENSG00000198589|bound_else_gene|NA|bound_elsewhere_windowed (ssRNA)
RNA: GGGAGUUCUACAGUCCGACGAUCAGAAAUGAAAGCUGAGCAAGAAAAUCAGGAGUUACCAGAUGAAGGCACUUUGGAAGAAACACUGACAAAUGAGACAAGGAAUGCAGAUGAUUUAGAAGUAUCUUCUGACAUAAUAGAAGCCAACAGAGGAUUGAGCAUCA
B2: chr8:58582127:58582250:+|3pUTR|ENSG00000137575|unk|total|mutant (ssRNA)
RNA: GGGAGUUCUACAGUCCGACGAUCUUCAUAUUACUUCCGUUCUACCGCAUACUUGCAUCUUUAACAUGCUAUCACCGUACAUUCCGAAUGAUUGCCUUUGAUUUUUUUUUUAAAUUCUGUGUGUGUGUGUGUAAAAUGCCAAUUCAACAGAGGAUUGAGCAUCA
B3: chr3:44491765:44499181:-|three_prime_utr|ENSG00000178917|control|control|control (ssRNA)
RNA: GGGAGUUCUACAGUCCGACGAUCACUAAUCACAGUGGAGACCAUACCUACUUGCUUUUCCUUGGGUCACUAAGGUGGGAGAGUAGGUGCAACUUAGUCUGAUCCUUACUUAGUAGGAAAUUGGGGAUUACAUCUGUCAUUAACCAACAGAGGAUUGAGCAUCA
B4: chr11:59152587:59152688:+|CDS|ENSG00000166801|msi1|FALSE|unique (ssRNA)
RNA: GGGAGUUCUACAGUCCGACGAUCAUUGAAAACUUCAAGAAAAAAAUGAAAGUAAAAAAUGGGGAAACAUUAUUUGAAUUGCAUAGAACAACGUUUGGGAAAGUAACAAAAAAUUCUUCUUCGAUUAAAGUAGUGAAACUUCUUCAACAGAGGAUUGAGCAUCA
B5: chr3:98797769:98798349:-|3pUTR|ENSG00000057019|msi1|total|mutant (ssRNA)
RNA: GGGAGUUCUACAGUCCGACGAUCUUGUUUUUGAUACCUCCUGGCAGCUUCCAUGUCACCACUUGUUCAUACCUGCCCAGAGCCCGUUUCCGACAUGGCAAAACCGAAAUCAUCUGUAAUUUAUCCGCUAACAAUGUAAAACCACAACAGAGGAUUGAGCAUCA
B6: chrX:71101288:71101389:+|CDS|ENSG00000184481|unk|FALSE|unique (ssRNA)
RNA: GGGAGUUCUACAGUCCGACGAUCGGAGGCCCUGCUCACCUCUGAUACGCCACCACCCCCUGCUGACGUCCUCAUGACCCAGGUAGAUCCCAUUCUGUCCCAGGCUCCGACUCUUCUGUUGCUGGGGGGGCUUCCUUCCUCCAGCAACAGAGGAUUGAGCAUCA
B7: ENSG00000198589:be:win_9451|3pUTR|ENSG00000198589|bound_else_gene|NA|bound_elsewhere_windowed (ssRNA)
RNA: GGGAGUUCUACAGUCCGACGAUCUUAAACUAUCAUCUCCACCUUCCUUUUGAUUAGCAAUUUGUACUAAGAAACGAAACAAUGUUAUUUGGUGGUGUAUAAUUCUACUUUUCUAGUAGAUUACUGUGUGGAAUUCUGUGAAAACAACAGAGGAUUGAGCAUCA
B8: chr16:57253408:57253449:+|3pUTR|ENSG00000102931|msi1_unk|FALSE|overlapping (ssRNA)
RNA: GGGAGUUCUACAGUCCGACGAUCUGUGUGGUAGAUUACUUAUCAGAAAACAUAUAUGUCAUCUCUAGAACGAAGAAAAAGCAUAGUAGUUCAAUUCCCAGUGUGUCCCUUUGAUUUUUUUUUUUUAAUAGUAAAAAUAAGAAUCAACAGAGGAUUGAGCAUCA
B9: chr14:51255895:51255996:+|3pUTR|ENSG00000139921|msi1_unk|FALSE|overlapping (ssRNA)
RNA: GGGAGUUCUACAGUCCGACGAUCGUGAAUCCAUUAGAUUUACAGUAUCGUAAUAUACAAGUUUUCUUUAAAGCCCUCUCCUUUAGAAUUUAAAAUAUUGUACCAUUGAAGAGUUUGGAUGUGUAACUUGUGAUGCCUUAGAAACAACAGAGGAUUGAGCAUCA
B10: ENSG00000070961:be:win_3151|CDS|ENSG00000070961|bound_else_gene|NA|bound_elsewhere_windowed (ssRNA)
RNA: GGGAGUUCUACAGUCCGACGAUCACAUUACUCUGGGGCCAGCUUAUUUCAACAAUUCCAACUAGCCGUUUAAAAUUCCUCAAAGAAGCUGGUCAUGGAACACAAAAGGAAGAAAUACCUGAGGAGGAAUUAGCAGAGGAUGUUCAACAGAGGAUUGAGCAUCA
B11: chrX:71300841:71300885:+|3pUTR|ENSG00000147140|msi1_unk|FALSE|overlapping (ssRNA)
RNA: GGGAGUUCUACAGUCCGACGAUCCCCCAUAUAUUACCCCUUCAUGUCCUAAAGAAGACAUUUUCUCUUAGAGAUUUUCAUUUUAGUGUAUCUUUAAAAAAAAAUCUUGUGUUAACUUGCCUCCAUCUUUUUCUUGGGUGAGGACAACAGAGGAUUGAGCAUCA
B12: chr5:111496093:111496242:-|3pUTR|ENSG00000164211|unk|FALSE|unique (ssRNA)
RNA: GGGAGUUCUACAGUCCGACGAUCUUUACAUGUAUAGUUAAAUAUUAAAAUUCAUCUCUUGCAGUUCAAUAAAAGCUAUAGUAUAGAUUUUAUUUUUAAGAAGUUUAUAUAAUUCUUUUGUGAACCAAUAUGUAAAACUAGAAUCAACAGAGGAUUGAGCAUCA
B13: chr2:16549458:16552935:-|three_prime_utr|ENSG00000197872|control|control|control (ssRNA)
RNA: GGGAGUUCUACAGUCCGACGAUCUUGCUACUGGAGUCCUUUAACAACAUCUAUAACGAUAAAAAAUUCCUAAUUGUUUGUGGUAGUAUUUUAAUUCUAGAUGUGUUAUCUCUCUGGGAAGUAUAGUUUAUAGAAACACAAAAUCAACAGAGGAUUGAGCAUCA
B14: ENSG00000139428:stop:overlap|stop_codon|ENSG00000139428|stop_codon|NA|stop_codon (ssRNA)
RNA: GGGAGUUCUACAGUCCGACGAUCUAUUACUAUUCUUAACACUUACCUGUUCCUGGCUACCAUUUCUCCAUGGCGGGCCUGACUAGGUUUGCUCUGGAAUUAGUCACAGAAAAGGGCCAUACAUUUGCCGAAGAGCUUCAGAAACAACAGAGGAUUGAGCAUCA
B15: chr22:45843749:45843850:+|3pUTR|ENSG00000130638|msi1|FALSE|unique (ssRNA)
RNA: GGGAGUUCUACAGUCCGACGAUCAAAUUGCAAGUGUUUGAAGAUUUAUAAGUACAAAUUUGGGAACAUACAAAUCUUUUAGGUAGUAGAGUUUAACGUGUAUAAGCUAAAAGUGAAAGUAACUGAGUGUUCUCUUGUUUCUUUCAACAGAGGAUUGAGCAUCA
B16: chr6:73594753:73594854:-|3pUTR|ENSG00000119899|unk|FALSE|unique (ssRNA)
RNA: GGGAGUUCUACAGUCCGACGAUCGGUUCACAUACCUGCCUGCUAGUCGGGCAACAUGAAGUAGGACAGUUCUGUUGAUUUUUUAGGGCCAUACUAAAGGGAAUGAGCUGAAACAGACCUCCUGAUACCUUUGCUUAAUUAAACCAACAGAGGAUUGAGCAUCA
B17: chrX:71300841:71300885:+|3pUTR|ENSG00000147140|msi1_unk|total|mutant (ssRNA)
RNA: B11 RNA with U68C, A69C, U83C, A84C
B18: chr16:57253408:57253449:+|3pUTR|ENSG00000102931|msi1_unk|total|mutant (ssRNA)
RNA: B8 RNA with U31C, A32C, U65C, A66C, U83C, A84C, U86C, A87C, U128C, A129C
B19: chr4:25747873:25747886:-|3pUTR|ENSG00000091490|msi1_unk|FALSE|overlapping (ssRNA)
RNA: GGGAGUUCUACAGUCCGACGAUCUAGCAGUUAUAAGGCACCUUGAAAUAAAUUGUUUGUGCCUGGAAAUGCAGGGAGGGCAAUAGCUUUGUAAAUUGGUUUACAUUUUUCUCCUUGAAUUUUUCUAGGGUCCUAGUGCUUCCGCAACAGAGGAUUGAGCAUCA
B20: ENSG00000107863:be:win_3601|CDS|ENSG00000107863|bound_else_gene|NA|bound_elsewhere_windowed (ssRNA)
RNA: GGGAGUUCUACAGUCCGACGAUCAAGGGAAUGGCUGAUAUUGAUAUACAAGAUGAUAAAUGGCGAGAUUUGAAUGUGAUAAGCAGUUUACUAAAAUCCUUCUUCAGAAAACUCCCUGAGCCUCUCUUCACAAAUGAUAAAUAUCAACAGAGGAUUGAGCAUCA
B21: chr6:52502144:52502313:-|3pUTR|ENSG00000065308|msi1|total|mutant (ssRNA)
RNA: GGGAGUUCUACAGUCCGACGAUCUCAGCCAUUCACAAGCAUUCAAAACCAAACCAAACAGCAGUUCAUAUACCUGCCUGAGACCGGCUGGUCCUCACCUCCAGAGCCAGCCAGCCCCGUCAGGGGCCAAACUUACUACCUUGACAACAGAGGAUUGAGCAUCA
B22: chr10:119917856:119917957:+|CDS|ENSG00000107651|unk|total|mutant (ssRNA)
RNA: GGGAGUUCUACAGUCCGACGAUCUAAGAAAAUCACUUUGCCAAGUAUUGGUCGAUUUCGUCACUUUACCAAUGAAACUUUGCCCGAUAUUUUAUUUUAUAACAGCCCCACCUACUGUCAGACAAUUGUGGAAAAAGCCGGAAUCAACAGAGGAUUGAGCAUCA

Target: MSI1 full-length (mouse, UniProt Q61474 1-362)
Sequence (Q61474 whole entry): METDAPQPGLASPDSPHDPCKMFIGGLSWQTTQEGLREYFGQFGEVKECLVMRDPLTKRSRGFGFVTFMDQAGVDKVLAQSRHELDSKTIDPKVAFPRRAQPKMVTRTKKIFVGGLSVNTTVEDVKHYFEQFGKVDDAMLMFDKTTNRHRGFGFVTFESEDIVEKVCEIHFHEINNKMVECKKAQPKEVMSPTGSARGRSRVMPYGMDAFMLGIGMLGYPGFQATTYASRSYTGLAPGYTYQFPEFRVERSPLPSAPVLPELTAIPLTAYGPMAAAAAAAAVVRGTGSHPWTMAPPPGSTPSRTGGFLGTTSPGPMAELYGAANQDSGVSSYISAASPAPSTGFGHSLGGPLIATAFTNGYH
Experiment: nsRBNS (natural sequence RNA bind-n-seq); RBNS binding buffer (assumed for nsRBNS): 25 mM Tris pH 7.5, 150 mM KCl, 3 mM MgCl2, 0.01% Triton X-100, 500 ug/ml BSA, 20 U/ml SUPERase-In, 4 C; UNK is unkempt and MSI1 is Musashi-1; names of the RNAs are library labels; protein concentration not given here; high values mean tight binding

Q: Which binding signal does the source give for B1 here?
A: 0.825 enrichment R

Q: For B2, which binding signal is on record?
A: 0.478 enrichment R

Q: How did the binding signal turn out when B3 was run?
A: 0.646 enrichment R

Q: For B4, which binding signal is on record?
A: 0.574 enrichment R

Q: B5 was tested. Which binding signal did it give?
A: 0.808 enrichment R

Q: How did the binding signal turn out when B6 was run?
A: 0.429 enrichment R

Q: Which binding signal does the source give for B7 here?
A: 1.55 enrichment R

Q: B8 was tested. Which binding signal did it give?
A: 21 enrichment R

Q: B9 was tested. Which binding signal did it give?
A: 5.27 enrichment R

Q: How did the binding signal turn out when B10 was run?
A: 0.641 enrichment R

Q: B11 was tested. Which binding signal did it give?
A: 16.5 enrichment R

Q: Which binding signal does the source give for B12 here?
A: 2.64 enrichment R

Q: Which binding signal does the source give for B13 here?
A: 25 enrichment R

Q: Which binding signal does the source give for B14 here?
A: 18.8 enrichment R

Q: With B15 as the binder, how does the binding signal read?
A: 7.75 enrichment R

Q: With B16 as the binder, how does the binding signal read?
A: 0.746 enrichment R

Q: For B17, which binding signal is on record?
A: 0.906 enrichment R

Q: With B18 as the binder, how does the binding signal read?
A: 0.465 enrichment R

Q: Which binding signal does the source give for B19 here?
A: 1.14 enrichment R

Q: With B20 as the binder, how does the binding signal read?
A: 0.64 enrichment R

Q: For B21, which binding signal is on record?
A: 0.877 enrichment R

Q: For B22, which binding signal is on record?
A: 0.52 enrichment R
